Experimental data as given in PubChem BioAssay AID1159580 (chemical genetic matrix, 2015).
Several values for one entry are separate records, joined by “and”; a condition that tells them apart may be missing. Equal values may be shown once. Out of some 5,500 compounds screened, about 2,000 (36%) were called active. Not shown: some 18% with an inconclusive outcome. Rule as the data show it: active = normalized growth mostly below about 0.91 (no sharp cut-off); inconclusive = no clear call, values can overlap the other calls; inactive = mostly above about 0.92. The list shows a part of the results.

Assay: chemical genetic growth profiling, strain panel (AID 1159580);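 also: tested at 20 µM; growth read once vehicle control cultures reached saturation at 30 °C; 1 = growth at the plate median or of vehicle wells; lower values mean less growth of the strain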
Conditions: S. cerevisiae deletion strains, growth OD

Measured: normalized growth

CC[N+](C)(C)c1cccc(O)c1
inactive: locus YJR075W, strain HOC1, active compounds read low 0.985 and 1.04 | locus YKL009W, strain mrt4, active compounds read low 1 | locus YKL068W, active compounds read low 0.985 | locus YKL085W, strain MDH1 (second series), active compounds read low 1 | locus YKL085W, strain MDH1, active compounds read low 1 | locus YKL160W, strain elf1, active compounds read low 1.06 | locus YKL190W, strain CNB1, active compounds read low 1.01 | locus YKR001C, strain vps1, active compounds read low 0.97 | locus YKR026C, strain gcn3, active compounds read low 1 | locus YKR091W, strain srl3, active compounds read low 1.01 | locus YLL001W, strain dnm1, active compounds read low 1.06 | locus YLL026W, active compounds read low 1 | locus YLL041C, strain sdh2, active compounds read low 1.01 | locus YLR027C, strain aat2, active compounds read low 1.02 | locus YLR039C, strain RIC1, active compounds read low 0.993 | locus YLR058C, strain SHM2, active compounds read low 0.982 | locus YLR102C, strain apc9, active compounds read low 0.977 | locus YLR113W, strain HOG1, active compounds read low 0.996 | locus YLR221C, strain rsa3, active compounds read low 1.03 | locus YLR258W, strain gsy2, active compounds read low 1.01 | locus YLR262C, strain YPT6 (second series), active compounds read low 1.05 | locus YLR262C, strain YPT6, active compounds read low 1 | locus YLR268W, strain sec22, active compounds read low 0.917 | locus YLR320W, strain mms22, active compounds read low 1.06 | locus YLR330W, strain CHS5, active compounds read low 0.992 | locus YLR342W, strain FKS1 (second series), active compounds read low 1.04 | locus YLR342W, strain FKS1, active compounds read low 1.02 | locus YLR357W, strain rsc2, active compounds read low 1.01 | locus YLR370C, strain arc18, active compounds read low 1.01 | locus YLR371W, strain rom2, active compounds read low 0.969 | locus YLR384C, strain iki3, active compounds read low 0.996 | locus YLR418C, strain cdc73, active compounds read low 0.954 | locus YML016C, strain PPZ1, active compounds read low 0.992 | locus YML032C, strain rad52, active compounds read low 0.954 | locus YML120C, strain ndi1, active compounds read low 1.04 | locus YML124C, strain tub3, active compounds read low 0.984 | locus YMR058W, strain fet3, active compounds read low 1.02 | locus YMR078C, strain ctf18, active compounds read low 0.96 | locus YMR125W, strain sto1, active compounds read low 1.05 | locus YMR129W, active compounds read low 1.01 | locus YMR205C, strain PFK2, active compounds read low 1.04 | locus YMR223W, strain ubp8, active compounds read low 0.996 | locus YMR231W, strain pep5, active compounds read low 1 | locus YMR263W, strain SAP30, active compounds read low 0.993 | locus YMR307W, strain GAS1, active compounds read low 0.956 and 1.04 | locus YNL067W, strain RPL9B, active compounds read low 0.975 | locus YNL071W, strain lat1, active compounds read low 1.02 | locus YNL128W, strain TEP1, active compounds read low 0.991
